A549 tox = Nrf2 qHTS screen for inhibitors: counterscreen for cytotoxicity; A549 ARE-Fluc cells, CellTiter-Fluor viability, 18-24 h; Potency, µM (titrated, usually from 46 µM), for inactives: top-dose activity change, negative = cytotoxicity, actives largely listed as inhibitors; 390,000 compounds, 0.16% hits; AID 504648, 2011; further: potency means the concentration at half of the fitted maximal effect; on the % scale 0 is the no-effect control and ±100 the full control effect
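A549 ARE_Fluc cells in 5% FBS OPTI-MEM were exposed to compounds in concentration-response for 18-24 h at 37 deg C. Viability was read by CellTiter-Fluor fluorescence (Ex 405/Em 525) after 30 min, before the luciferase read.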
Nrf2 activator = qHTS of Nrf2 Activators; 410,000 compounds, 0.31% hits; AID 624171, 2012; AREc32 ARE-luciferase reporter (MCF7-derived line), luminescence, 24 h; Potency, µM (top dose mostly 46.1 µM), for the others: at the highest dose activation, actives largely listed as activators; further: potency means the concentration at half of the fitted maximal effect; % of control where 0% means no effect; nearly all actives have a fitted effect of over 65% in size
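Reporter line AREc32 (ARE-Fluc), seeded overnight in OPTI-MEM with 5% FBS; compound pin-transferred, 24 hr at 37 deg C, 5% CO2; luminescent read-out.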
Nrf2 block = Nrf2 qHTS screen for inhibitors; A549 ARE-Fluc reporter, luciferase luminescence, 18-24 h; AID 504444, 2011; Potency, µM (titrated, usually from 46 µM), inactives show at the top dose activity change, negative = inhibition, actives largely listed as inhibitors; 360,000 compounds, 2.1% hits; further: potency means the concentration at half of the fitted maximal effect; on the % scale 0 is the no-effect control and ±100 the full control effect; nearly all actives have a fitted effect of over 60% in size
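Nrf2 function is reported as luminescence of an ARE-controlled luciferase in A549 cells. Compounds were tested at several concentrations, and a CellTiter-Fluor read on the same wells flagged cytotoxicity.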
IDH1 R132H inh = qHTS for Inhibitors of mutant isocitrate dehydrogenase 1 (IDH1): qHTS | Potency, µM (top dose mostly 76.6 µM), for inactives: at the top dose activity change, negative = inhibition, usual class: inhibitors | AID 602179, 2012 | Isocitrate dehydrogenase [NADP] cytoplasmic (Homo sapiens), O75874 | 390,000 compounds, 0.093% hits | IDH1-R132H enzyme, NADPH consumption, diaphorase/resazurin fluorescence; further: potency means the concentration at half of the fitted maximal effect; on the % scale 0 is the no-effect control and ±100 the full control effect; nearly all actives have a fitted effect of over 65% in size
Target sequence (O75874 whole entry R132H, stated change not applied): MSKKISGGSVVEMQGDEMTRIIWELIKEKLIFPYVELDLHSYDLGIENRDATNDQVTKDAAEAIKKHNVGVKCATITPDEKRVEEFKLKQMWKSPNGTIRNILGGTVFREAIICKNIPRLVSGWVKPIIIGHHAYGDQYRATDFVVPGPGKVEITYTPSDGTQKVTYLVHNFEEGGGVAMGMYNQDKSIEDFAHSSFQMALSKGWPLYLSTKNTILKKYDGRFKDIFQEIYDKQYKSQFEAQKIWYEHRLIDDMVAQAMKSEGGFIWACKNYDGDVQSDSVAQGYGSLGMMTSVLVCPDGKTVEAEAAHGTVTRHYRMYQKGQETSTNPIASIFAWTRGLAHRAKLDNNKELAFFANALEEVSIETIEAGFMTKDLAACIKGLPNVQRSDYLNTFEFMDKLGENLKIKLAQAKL
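IDH1-R132H (0.5 ug/mL) preincubated 30 min with compound, then NADPH (0.016 mM) and alpha-KG (2 mM) added; 80 min at RT, pH 7.5. Remaining NADPH coupled via diaphorase/resazurin to fluorescence (540/590 nm); concentration-response curves normalized to no-enzyme control.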
12-LOX inh = Primary qHTS assay for inhibitors of human arachidonate 12S-lipoxygenase (ALOX12): Round 2. 580,000 compounds, 1.1% hits. AID 1671190, 2021. Potency, µM (doses to about 108 µM), for the others: at the top dose activity change, negative = inhibition, hits mostly inhibitors. purified 12hLO, xylenol orange hydroperoxide absorbance; further: potency means the concentration at half of the fitted maximal effect; on the % scale 0 is the no-effect control and ±100 the full control effect
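Hydroperoxide product was detected by ferrous iron/xylenol orange as the 573 to 405 nm absorbance ratio. Arachidonic acid at 40 uM (final) was turned over for 30 min at room temperature by 150 nM human 12hLO, pH 7.0 Hepes buffer, after 15 min compound preincubation.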
LDHA inh = qHTS assay for inhibitors of human lactate dehydrogenase | AID 1347041, 2019 | L-lactate dehydrogenase A chain (Homo sapiens), P00338 | activity change, % (values are at about 110 or 230 µM) | 480,000 compounds, 0.15% hits | purified LDHA, NADH/diaphorase-resazurin fluorescence; hits give low values; in the data active means activity change below about -30%; inconclusive means mostly about -25% to -30%;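 further: plate controls were DMSO wells for no effect and wells without enzyme for full effect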
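Remaining NADH was detected by diaphorase (0.133 mg/mL) converting 37 µM resazurin to fluorescent resorufin, read at 0 and 20 minutes. The preceding 5-minute room-temperature reaction used 2 nM LDHA, 0.2 mM sodium pyruvate and 0.06 mM NADH at pH 7.4.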
* = called active by the depositor; i = inactive; ? = inconclusive; / = no result given; [ ] = dose if it differs, or a comment. Only some compounds are listed: those with a hit (about 2.7% of all), similar ones and a draw of the others. Unless noted, the call rests on the fitted dose curve; in most records, active means well fitted curve in the direction sought with a large enough effect; inconclusive means small, poorly fitted or top-dose-only effect, or another doubt; inactive means no such curve, though single readings can be large; an effect the other way counts as inactive or inconclusive.

SMILES	A549 tox	Nrf2 activator	Nrf2 block	IDH1 R132H inh	12-LOX inh	LDHA inh
Cc1ccc(C(C)C)c(OCCNCCc2ccccc2)c1	-7.5%	-1.4%	-14.5%	-1.5%	7.94µM*	-2.9
ClC(=C\c1ccccc1)/C=N/N1CCN(Cc2ccc(Cl)cc2)CC1	/	/	/	/	?	-0.1
S=C(NCc1ccco1)N/N=C/c1ccc(Cl)cc1	13.5%	4.6%	10.2%	1.3%	44.7µM*	3.9
O=[N+]([O-])c1cc(Cl)ccc1N1CCCC1	0.5%	-0.2%	14.8%	8.0%	-9.2%	2.4
O=C(O)c1ccc(Nc2nc(-c3ccccc3)nc3ccccc23)cc1	-5.0%	5.1%	?	5.7%	i	-10.0
CC1(C(=O)OCC(=O)Nc2nc(-c3ccc(F)c(F)c3)cs2)CC1(Cl)Cl (stereo not drawn)	2.0%	0.2%	4.5%	7.3%	56.2µM*	7.0
O=C(CSc1nnc(-c2ccccc2)n1Cc1ccco1)Nc1ccc(S(=O)(=O)N2CCCC2)cc1	-25.5%	2.6%	16.4µM*	-1.1%	-10.8%	-4.9
O=C(NCc1ccccc1)c1ccc(-c2ccccc2)s1	/	/	/	/	-23.2%	?
O=C(Nc1ccc2ccccc2n1)c1ccccc1	-3.0%	11.2µM*	?	-0.9%	14.9%	-2.6
O=C(c1ccccc1)c1ccc(OCCCN2CCCCC2)cc1	0.2%	2.7%	6.1%	2.6%	?	-18.8
COc1ccc(CN2CCC(N3CC(C)OC(C)C3)CC2)c(OC)c1 (stereo not drawn)	0.7%	-0.5%	-3.1%	-6.1%	?	-32.0*
C=CC[C@H]1CC(C)=C[C@H](CC=C)N1Cc1ccc(CN(C)S(C)(=O)=O)o1	/	/	/	/	107.5%	/
COc1cccc(-c2cncnc2Nc2ccccc2)c1	/	/	/	/	39.8µM*	/
COc1ccccc1NC(=O)C1CCCN(S(C)(=O)=O)C1 (stereo not drawn)	/	/	/	/	1.2%	9.0
COc1ccc(NC(=S)NCc2ccccc2Cl)c(OC)c1	-0.2%	-0.2%	23.1µM*	3.7%	?	-5.9
CSc1ccc(/C=N/Nc2ccc(Cl)c(Cl)c2)cc1	/	/	/	/	2µM*	8.4
c1cc2c(cc1C1=NNC(=NC3CC3)SC1)OCCO2	3.2%	-3.5%	2.31µM*	5.1%	-12.9%	-5.7
COc1cccc(C(=O)N2CCN(Cc3cc(=O)oc4ccc(OC)cc34)CC2)c1	/	/	/	/	?	-0.9
O=S(=O)(c1ccc(Oc2ccc(Br)cc2F)nc1)N1CCCC1	/	/	/	/	18.6%	10.0
CN(C)c1ccc(C(=O)OCc2nc(N)c3ccccc3n2)cc1	/	/	/	/	-2.7%	-0.4
O=C(Cc1ccc(F)cc1)Nc1nc(-c2ccc(F)c(F)c2)cs1	-29.1%	9.0%	23.1µM*	-0.9%	3.8%	-6.4
Cc1ccc2c(c1)N(C(=O)CSc1nncn1C)C(C)(C)c1ssc(=S)c1-2	?	2.3%	/	2.9%	35.5µM*	-8.1
CCOC(=O)c1ccc(N2C(=O)c3n[nH]c(-c4ccco4)c3C2c2ccc(C(=O)OC)cc2)cc1 (stereo not drawn)	-20.2%	-0.1%	?	8.3%	?	6.3
CCOc1ccc(C(=O)CC(C(=O)O)N2CCCCC2)cc1 (stereo not drawn)	-6.8%	15.8µM*	-20.2%	-5.0%	/	-7.4
O=C(NCc1cccs1)c1ccc(OC2CCN(Cc3ccccn3)CC2)cc1	/	/	/	/	37.6%	/
SMILES	A549 tox	Nrf2 activator	Nrf2 block	IDH1 R132H inh	12-LOX inh	LDHA inh
CC1CCN(CC2C(=O)O[C@@H]3C[C@@]4(C)CCC[C@H](C)C4=C[C@H]23)CC(C)(C)C1 (stereo partly drawn)	-0.1%	8.91µM*	-9.3%	14.5%	?	-8.0
CN(c1ccc(OCC(=O)NCCc2ccccc2)cc1)S(=O)(=O)c1ccc(Cl)cc1	9.4%	3.4%	19.4%	7.0%	-13.5%	0.5
O=C(c1ccc2nsnc2c1)N1CCN(c2ccc([N+](=O)[O-])cc2)CC1	-6.8%	5.1%	23.1µM*	7.8%	-12.8%	7.2
Cc1ccc(NS(=O)(=O)c2ccc3c(c2)-c2oncc2CO3)cc1F	/	/	/	/	?	2.0
CCOc1cc(NC(=S)Nc2ccccc2OC)c(OCC)cc1NC(=O)c1ccccc1C	2.4%	-0.5%	?	-1.2%	44.7µM*	-1.3
CCCOc1ccc2c(c1)sc1ncc(NC(=O)c3ccc(OC)c(OC)c3)c(=O)n12	/	/	/	/	-0.5%	5.4
COc1cccc(-n2c(Cc3cc(=O)[nH]c(=O)[nH]3)nnc2SCC(=O)N2CCCCC2)c1	1.4%	0.3%	9.8%	12.1%	8.91µM*	-2.8
Clc1ccccc1-c1nc(CSc2nnc(C3COc4ccccc4O3)o2)no1 (stereo not drawn)	/	/	/	/	7.6%	-4.0
NS(=O)(=O)c1ccc(CCNC(=O)CNCCc2ccccc2)cc1	1.9%	-1.0%	5.0%	-3.9%	0.631µM*	-7.9
COC1=CC(=O)CC(C)C12Oc1cc(OC)cc(OC)c1C2=O (stereo not drawn)	-12.8%	-0.4%	-16.9%	9.6%	12.9%	-1.2
CC(OC(=O)c1nn(C)c(=O)c2ccccc12)c1ccccc1 (stereo not drawn)	/	/	/	/	-8.0%	7.6
Fc1ccc(CN2CCCCCCC2)c(F)c1	-3.3%	0.0%	11.6%	6.8%	0.447µM*	-10.6
Cc1nnc(SCc2ccc(Cl)c(Cl)c2)s1	9.9%	3.0%	5.5%	0.8%	-7.7%	-9.1
Cc1ccc(C(=O)COc2nc(C)cc(C)c2C#N)cc1	-17.9%	0.2%	-29.6%	1.5%	-5.8%	-4.0
COc1cccc(/C=C(/C#N)C(=O)c2c(Cl)cccc2Cl)c1	/	/	/	/	7.08µM*	-18.6
O=C(c1ccccc1)n1nc(-c2ccco2)nc1NCc1cccs1	-6.4%	2.8%	5.0%	-20.8%	-0.2%	-2.8
Nc1nc(OCC2CCCCC2)c2[nH]cnc2n1	?	1.1%	18.4µM*	-13.4%	-1.9%	-6.0
Cc1nc(N2CCN(C(=O)c3ccco3)CC2)c2c3c(sc2n1)CCCC3	-22.5%	0.4%	?	5.0%	?	2.2
CCOc1ccccc1OCCCC(=O)Nc1ccc(Cl)c(S(=O)(=O)N2CCOCC2)c1	-12.0%	4.2%	16.4µM*	-3.7%	336.5%	2.1
Cc1ccc(SCCN2CCN(C)CCC2=O)cc1	6.6%	3.7%	?	8.8%	19.9%	-0.3
